Compound activity (PubChem BioAssay)
Tau ThT inhib: inhibitors of human tau fibril formation, thioflavin T binding | P10636 | recombinant tau K18 P301L, heparin-induced fibrillization, ThT fluorescence | Potency, µM (highest dose often 57.4 µM), inactives show at the top dose activity, negative = inhibition, actives largely listed as inhibitors | actives 2.1% (n = 270,000); further: potency means the concentration at half of the fitted maximal effect; nearly all actives have a fitted effect of over 55% in size
Target sequence (P10636 561-689 P618L limits assumed): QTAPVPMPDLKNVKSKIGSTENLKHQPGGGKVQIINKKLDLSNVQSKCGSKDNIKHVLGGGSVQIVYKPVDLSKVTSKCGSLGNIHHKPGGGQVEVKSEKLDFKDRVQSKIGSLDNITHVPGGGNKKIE
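Aggregation was driven by heparin (20 uM final) acting on recombinant tau […] bearing P301L in 100 mM sodium acetate pH 7; fibrils were detected with Thioflavin T.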
Tau fluor cs: counter-screen for tau fibril formation inhibitors. AID 1463. Potency, µM (titrated, usually from 57.7 µM), without a hit: at the top dose activity change, negative = decrease. actives 0.93% (n = 280,000). tau K18 P301L (four-repeat tau fragment) Alexa594 fluorescence, heparin fibrillization; further: potency means the concentration at half of the fitted maximal effect; nearly all actives have a fitted effect of over 55% in size
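Human K18 P301L tau (15 uM unlabeled plus 0.24 uM Alexa 594-labeled, final) in 100 mM sodium acetate pH 7 was mixed with compound and 20 uM heparin and incubated 6 hr at 37 C.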
Sfp inh: blocks B. subtilis Sfp PPTase activity. Biochemical Sfp PPTase activity, qHTS. actives 3.5% (n = 310,000). Potency, µM, for inactives: largest response in the series, negative = inhibition, most hits filed as inhibitors;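 further: the enzyme is Sfp with the accession as filed and its product quenches rhodamine fluorescence; potency means the concentration at half of the fitted maximal effect; 0% = enzyme reaction without inhibitor and -100% = no enzyme wells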
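Fluorescence-quenching assay: 15 nM Sfp-PPTase preincubated 15 min at room temperature with compound, then 5 uM rhodamine-CoA and 12.5 uM BHQ-2-labelled YbbR peptide added. Fluorescence (ex 525/em 598 nm) read at start and after 30 min; difference gives rate.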
Coupling enz: counter-screen for Giardia aldolase inhibitors: coupling enzyme system; coupling enzyme system counterscreen, AmpLite Red fluorescence; activity change, negative = inhibition, % at 58.2 µM, hits read low; actives 0.67% (n = 290,000); in the data active means activity change below about -30%
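Counterscreen of the coupled detection system alone, without aldolase: glyceraldehyde-3-phosphate coupling enzymes plus AmpLite Red readout. Compounds at 57.5 uM final, 10 min RT preincubation, 20 min RT reaction, fluorescence 525/598 nm.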
Tau FP inhib: blocks human tau fibril formation measured by polarization; P10636; K18 P301L tau heparin fibrillization, Alexa594 FP, 6 h; actives 0.39% (n = 280,000); Potency, µM (titrated, usually from 57.7 µM), for the others: top-dose activity, negative = inhibition, actives largely listed as inhibitors; AID 1468; further: potency means the concentration at half of the fitted maximal effect; nearly all actives have a fitted effect of over 55% in size
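K18 P301L tau (15 uM unlabeled/0.24 uM Alexa 594-labeled, final) + compound + heparin 20 uM final; 100 mM NaOAc pH 7; 6 hr 37 C; ThT 30 uM final added, 1 hr RT; FP ex 555/em 632 nm.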
G9a inh: inhibitors of human histone lysine methyltransferase G9a; G9a H3K9 monomethylation, AlphaScreen, 2 h; AID 504332; actives 8.8% (n = 350,000); Potency, µM (titrated, usually from 102 µM), without a hit: at the top dose activity, negative = inhibition, actives largely listed as inhibitors; Q96KQ7; further: potency means the concentration at half of the fitted maximal effect; nearly all actives have a fitted effect of over 75% in size
Target sequence (Q96KQ7 913-1193 limits assumed): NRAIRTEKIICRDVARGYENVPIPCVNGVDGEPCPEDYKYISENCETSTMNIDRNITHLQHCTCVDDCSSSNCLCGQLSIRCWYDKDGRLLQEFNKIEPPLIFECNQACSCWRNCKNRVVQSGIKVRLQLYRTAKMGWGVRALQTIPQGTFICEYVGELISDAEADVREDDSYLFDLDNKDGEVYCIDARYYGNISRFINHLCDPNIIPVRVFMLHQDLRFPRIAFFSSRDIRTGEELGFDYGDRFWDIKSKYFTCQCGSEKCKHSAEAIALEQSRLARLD
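Step 1: enzyme (final 20 nM) with compound, 15 min RT. Step 2: substrate peptide 500 nM and SAM 20 uM, 2 h RT. Step 3: anti-H3K9me1 antibody and AlphaScreen beads, 10 min, then plate read.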
An asterisk follows results filed as active; ! = not active in a repeat; [ ] = remark or other dose. This is a sample that favours compounds with a hit; in the whole collection about 11% have one here. Unless noted, the call rests on the fitted dose curve; in most records, active means well fitted curve in the direction sought with a large enough effect; inconclusive means small, poorly fitted or top-dose-only effect, or another doubt; inactive means no such curve, though single readings can be large; an effect the other way counts as inactive or inconclusive. Unless noted, on the % scale 0 is the no-effect control and ±100 the full control effect.

What do the screens show for `O=C(O)CCc1ccc(-c2ccccc2)n1-c1ccc(C(=O)O)cc1`?
Tau ThT inhib: -13.4%; Tau fluor cs: -2.5%; Sfp inh: -5.4%; Coupling enz: 8.9; Tau FP inhib: 3.7%; G9a inh: 14.1µM*!

Results for Cn1c(-c2ccccc2)cnc1NCc1cccc([N+](=O)[O-])c1 ?
Sfp inh: -17.0%; Coupling enz: 0.0; G9a inh: 10µM*

How did CCS(=O)(=O)N1CC(=O)N(c2cc(C)cc(C)c2)C(C)(C(=O)NC2CCCCC2)C1 (centres undefined) do in these assays?
Tau ThT inhib: 10.9%; Tau fluor cs: 10.1%; Tau FP inhib: 8.0%; G9a inh: 7.4%[59 µM]

What do the screens show for `CCOC(=O)c1cc(CC)sc1NC(=O)c1cc([N+](=O)[O-])ccc1N1CCOCC1`?
Tau ThT inhib: -13.6%; Tau fluor cs: -13.9%; Sfp inh: 0.4%; Coupling enz: 2.5; Tau FP inhib: 8.6%; G9a inh: 11.2µM*

How did C/C(=N\NC(=O)c1cc(C2CC2)nc2ccccc12)c1ccc(C)s1 do in these assays?
Tau ThT inhib: -16.4%; Tau fluor cs: -10.7%; Sfp inh: -8.3%; Coupling enz: 2.0; Tau FP inhib: -1.1%; G9a inh: 39.8µM*

Results for O=C(CN1C(=O)C2C3C=CC(C3)C2C1=O)OCC(=O)c1ccc([N+](=O)[O-])cc1 (centres undefined) ?
Sfp inh: inconclusive; Coupling enz: 2.3; G9a inh: 39.8µM*

What do the screens show for `Cc1ccc(N2CC(C(=O)Nc3cccnc3)CC2=O)cc1C` (centres undefined)?
Sfp inh: 17.9%; Coupling enz: 0.7; G9a inh: 8.9%

What do the screens show for `C/C(N)=C(/C#N)C(=O)CSc1nnc(Nc2cccc(C)c2C)s1`?
Tau ThT inhib: -19.1%; Tau fluor cs: -27.6%; Sfp inh: 15.1%; Coupling enz: -0.7; Tau FP inhib: -2.6%; G9a inh: inconclusive

What do the screens show for `Cc1cc(NC(=O)C(C)SCC(=O)OCc2ccc([N+](=O)[O-])cc2)no1` (centres undefined)?
G9a inh: -30.8%

What do the screens show for `Cc1ccc(N(C)C(=O)C2CCCN(c3ncnc4c3nc3n4CCCCC3)C2)cc1C` (centres undefined)?
Tau ThT inhib: -7.2%; Tau fluor cs: 0.6%; Tau FP inhib: -4.6%; G9a inh: -37.9%[59 µM]

How did C=CCn1c(CCC(O)COCCCCC)n[nH]c1=S (centres undefined) do in these assays?
Tau ThT inhib: -4.3%; Tau fluor cs: -2.5%; Sfp inh: inconclusive; Coupling enz: 1.8; Tau FP inhib: 2.3%; G9a inh: 28.2µM*

What do the screens show for `Cc1cc(SCC(N)=O)nc(SCC(=O)c2ccccc2)n1`?
Tau ThT inhib: -0.9%; Tau fluor cs: -2.6%; Sfp inh: 44.7µM*; Coupling enz: 7.6; Tau FP inhib: -2.1%; G9a inh: 28.2µM*

Results for CCOc1ccc(C2C=C(c3cccc(OC)c3)Nc3nnnn32)cc1 (centres undefined) ?
Tau ThT inhib: 2.2%; Tau fluor cs: -1.2%; Tau FP inhib: -5.4%; G9a inh: 6.5%[59 µM]

What do the screens show for `COc1ccc(OC)c(-c2csc(NC(=O)CSCc3c(C)noc3C)n2)c1`?
G9a inh: 16.1%[0.501 µM]

Results for COc1cc(C(C)C)c2c(c1)S(=O)(=O)N(COc1cc(=O)n3cccc(OCCN4CCCCC4)c3n1)C2=O ?
Sfp inh: -18.5%; Coupling enz: -0.7

Results for COC(=O)C1=C(C)N(C)C(=O)/C1=C\c1cccs1 ?
Tau ThT inhib: inconclusive; Tau fluor cs: -13.3%; Sfp inh: 8.9%; Coupling enz: -0.3; Tau FP inhib: -1.9%; G9a inh: inconclusive

Results for CC(=O)C1=C(O)C(=O)OC1c1ccc(Cl)cc1 (centres undefined) ?
Tau fluor cs: 14.3%; Sfp inh: -9.0%; Coupling enz: 8.7; Tau FP inhib: 4.0%; G9a inh: 50.1µM*

What do the screens show for `O=C(NCC(c1ccco1)N1CCc2ccccc21)c1ccccc1` (centres undefined)?
G9a inh: 50.1µM*

Results for CC1C/C(=N\NC(=O)c2ccc([N+](=O)[O-])cc2)CC(C)(C)C1 (centres undefined) ?
Tau ThT inhib: inconclusive; Tau fluor cs: -8.3%; Sfp inh: 79.4µM*; Coupling enz: -3.6; Tau FP inhib: -0.3%; G9a inh: 32.6%[12.7 µM]

What do the screens show for `Cc1cc(C)c2c(NC(N)=S)n[nH]c2n1`?
Tau ThT inhib: -6.5%; Tau fluor cs: -1.1%; Sfp inh: -19.4%; Coupling enz: 4.5; Tau FP inhib: 0.0%; G9a inh: 25.1µM*

What do the screens show for `CC1(C)CC(=O)C(Sc2ccccc2[N+](=O)[O-])=C(O)C1`?
Tau ThT inhib: -15.2%; Tau fluor cs: -3.1%; Sfp inh: inconclusive; Coupling enz: 4.1; Tau FP inhib: -4.2%; G9a inh: 50.1µM*

How did CCC(C)C(=O)Nc1nc(C)c(-c2csc(Nc3cc(Cl)ccc3OC)n2)s1 (centres undefined) do in these assays?
Tau ThT inhib: inconclusive; Tau fluor cs: 12.6µM*[quencher]; Sfp inh: inconclusive; Coupling enz: 1.4; Tau FP inhib: 7.1%; G9a inh: inconclusive

How did COc1ccc(S(=O)(=O)NCC(c2ccc3c(c2)OCO3)N2CCN(C)CC2)cc1OC (centres undefined) do in these assays?
G9a inh: 50.1µM*

What do the screens show for `COc1ccc(NC(C)=[N+](C)CCNS(=O)(=O)c2ccc(Cl)cc2)cc1`?
Sfp inh: 70.8µM*; G9a inh: inconclusive

What do the screens show for `Cc1cc(C)c(OCC(=O)N(Cc2ccccc2)C2CCS(=O)(=O)C2)c(C)c1` (centres undefined)?
Sfp inh: 12.0%; Coupling enz: 1.2; G9a inh: -4.4%

What do the screens show for `COc1ccc(-c2csc(N(CCCN(C)C)C(=O)c3ccc(C)cc3)n2)cc1`?
Sfp inh: 2.8%; Coupling enz: -0.1; G9a inh: 79.4µM*

How did CCOc1ccc(CNC(=O)CSc2nnc(C)c3c(C)n(-c4ccc(Cl)cc4)nc23)cc1 do in these assays?
Tau ThT inhib: -7.2%; Tau fluor cs: -11.6%; Tau FP inhib: -8.8%; G9a inh: inconclusive
